Screening results: PubChem BioAssay, National Center for Advancing Translational Sciences (NCATS)
S-ASM inh: Inhibitors of Secretory Acid Sphingomyelinase (S-ASM): qHTS; placental ASM, HMU-PC fluorogenic substrate, 60 min; Potency, µM (top dose mostly 57.5 µM), for inactives: at the highest dose activity change, negative = inhibition, usual class: inhibitors; 340,000 compounds, 0.006% hits
Target sequence (P17405 47-631 limits assumed): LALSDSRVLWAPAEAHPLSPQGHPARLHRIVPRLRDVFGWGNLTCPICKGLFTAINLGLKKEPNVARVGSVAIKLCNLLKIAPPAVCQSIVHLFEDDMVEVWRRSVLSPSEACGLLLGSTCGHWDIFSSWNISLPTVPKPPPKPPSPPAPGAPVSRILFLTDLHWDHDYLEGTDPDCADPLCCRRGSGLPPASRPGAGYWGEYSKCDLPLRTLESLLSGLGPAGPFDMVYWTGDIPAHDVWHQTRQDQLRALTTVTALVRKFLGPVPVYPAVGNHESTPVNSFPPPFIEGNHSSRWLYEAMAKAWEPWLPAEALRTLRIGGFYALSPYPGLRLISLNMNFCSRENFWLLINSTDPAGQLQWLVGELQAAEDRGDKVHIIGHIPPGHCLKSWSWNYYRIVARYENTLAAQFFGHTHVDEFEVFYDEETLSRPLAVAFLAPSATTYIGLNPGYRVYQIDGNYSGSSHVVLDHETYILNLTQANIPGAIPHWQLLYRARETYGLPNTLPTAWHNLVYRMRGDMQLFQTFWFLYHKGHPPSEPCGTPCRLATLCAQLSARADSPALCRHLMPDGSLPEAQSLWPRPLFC
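Human placenta-derived ASM enzyme was preincubated with compound for 10 minutes at room temperature, then given fluorogenic substrate HMU-PC0 (9 uM final) for 60 minutes at 37 °C; a pH 10 stop preceded fluorescence reading at Ex 386/Em 447 nm.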
Abeta rescue: qHTS for compounds that reverse cellular toxicity of Amyloid beta (A-beta) peptide in yeast: Primary Screen. yeast expressing A-beta42, growth rescue, OD600, 48 h; response scale: 0% DMSO, 100% iron-clioquinol control. Potency, µM (top dose mostly 46.1 µM), usual class: activators. 410,000 compounds, 0.063% hits; further: nearly all actives have a fitted effect of over 55% in size
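Yeast growth medium received pinned compounds, then yeast cells expressing toxic A-beta were added; plates incubated at 30 C for 48 hr. Growth read as absorbance at 600 nm, normalized to DMSO and equimolar FeCl3 plus clioquinol controls.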
Rango dissoc inh: qHTS Assay for Inhibitors of RanGTP induced Rango (Ran-regulated importin-beta cargo) - Importin beta complex dissociation | Snurportin-1 (Homo sapiens) + GTP-binding nuclear protein Ran (Homo sapiens) + Importin … | Biochemical FRET Rango-importin beta, RanGTP-induced dissociation | 340,000 compounds, 0.071% hits | Potency, µM (titrated, usually from 46.1 µM), inactives show top-dose activity change, negative = inhibition | AID 540253, 2011; calls by dose curve; further: % of control where 0% means no effect; nearly all actives have a fitted effect of over 45% in size
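Two FRET readings bracket the reaction: one 5 min after compound meets Rango–importin beta, another 45 min after RanGTP-RCC1 (0.6 uM Ran, 0.2 uM RCC1, 2 mM GTP) is added. Only the second defines inhibition.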
Rango-impB inh: qHTS Assay for Inhibitors of Rango (Ran-regulated importin-beta cargo) - Importin beta complex formation | Importin subunit beta-1 (Homo sapiens), Q14974 | Rango CFP/YFP FRET sensor + importin beta, 45 min | Potency, µM (series often up to 92.2 µM), for the others: at the highest dose inhibition of complex formation | 340,000 compounds, 0.031% hits; calls by dose curve;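 further: 0% = DMSO wells and 100% = buffer wells lacking importin beta; nearly all actives have a fitted effect of over 15% in size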
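FRET biosensor (snurportin 1 IBB flanked by EYFP and cerulean), 50 nM, with compound 5 min, then 0.125 microM importin beta in PBS, 1 mM DTT, 0.02% Tween-20, 0.1% BSA. CFP/YFP ratio read after 45 min at room temperature; pre-read flags interference.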
aSyn yeast inh: qHTS of alpha-syn Inhibitors; Yeast expressing alpha-synuclein, growth rescue, BacTiter-Glo, 24 h; Potency, µM (highest dose often 46.1 µM), for inactives: at the top dose growth rescue (activation), most hits filed as activators; 370,000 compounds, 0.14% hits; AID 652106, 2013; further: % of control where 0% means no effect; nearly all actives have a fitted effect of over 65% in size
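Readout is rescue of growth in alpha-synuclein-expressing yeast, so inhibitors of toxicity appear as activators. Growth after 24 hr at 30 deg C in galactose medium is quantified by luminescence.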
TDP43 rescue: qHTS of TDP-43 Inhibitors | TDP-43 expressing yeast growth rescue, BacTiter-Glo, 24 h | Potency, µM (series often up to 46.1 µM), without a hit: at the top dose growth rescue (activation), hits mostly activators | 410,000 compounds, 1.8% hits; further: % of control where 0% means no effect; nearly all actives have a fitted effect of over 50% in size
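Yeast cells expressing TDP-43 under galactose induction are exposed to compounds for 24 hr at 30 deg C. BacTiter-Glo luminescence measures growth, so protective compounds score as activators.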
The depositor's hits bear a star; i = inactive; ? = inconclusive; nt = not tested or not shown; [ ] = dose if it differs, or a comment. Shown are actives, neighbours in structure and some others; about 2% of the full set was active somewhere. Unless noted, the call rests on the fitted dose curve; in most records, active means well fitted curve in the direction sought with a large enough effect; inconclusive means small, poorly fitted or top-dose-only effect, or another doubt; inactive means no such curve, though single readings can be large; an effect the other way counts as inactive or inconclusive. Potency means the concentration at half of the fitted maximal effect.

SMILES	S-ASM inh	Abeta rescue	Rango dissoc inh	Rango-impB inh	aSyn yeast inh	TDP43 rescue
O=C(Nc1cc(Cl)ccc1N1CCCCC1)c1cccs1	-9.8%	i	-7.4%	4.5%	-1.8%	2.9%
Cn1nc(C(=O)NCc2ccc(F)cc2)c2c1-c1ccccc1SC2	nt	i	nt	nt	nt	17.8µM*
C#CCN1CCc2onc(-c3ccc(Br)cc3)c2C1=O	nt	i	nt	nt	-2.4%	35.5µM*
CN(C)c1ccc(N=Cc2cccc3ccccc23)cc1	nt	nt	nt	nt	-7.4%	nt
CCC1C(=O)C(C)(C)C(=O)OC1c1ccc([N+](=O)[O-])cc1 (stereo not given)	3.1%	i	?	-0.2%	1.3%	5.0%
O=c1c2ccccc2nnn1Cc1ccccn1	-2.6%	i	30.4%	-4.2%	-4.2%	-11.0%
CC(C)(C)c1cc2nc(NCc3cccc(Cl)c3)ccn2n1	nt	?	nt	nt	?	25.1µM*
Cc1ccc(CNS(=O)(=O)c2cc3c(cc2Cl)NC(=O)CO3)o1	nt	i	nt	nt	nt	-13.0%
O=C(Cc1ccc(Cl)cc1Cl)OCC(=O)c1ccc[nH]1	-2.3%	i	7.5%	0.3%	14.5%	17.8µM*
COc1ccc(CCNC(=O)Cn2cc(C(=O)c3ccc(Cl)cc3)c(=O)c3ccc(C)nc32)cc1OC	nt	i	nt	nt	nt	-6.8%
Cc1cccc(OCCn2c(-c3ccco3)nc3ccccc32)c1	-16.5%	i	-9.7%	-0.5%	-7.6%	11.2µM*
S=c1[nH]c2ccccc2n1CCOc1ccccc1	-1.8%	11.2µM*	19.1%	0.2%	12.8%	?
CCOc1ccc(NC(=O)COC(=O)c2ccccc2OCc2ccccc2Br)cc1	nt	nt	nt	nt	-2.2%	nt
S=C(NCCSCc1c(Cl)cccc1Cl)Nc1ccccc1	-5.1%	i	-15.4%	1.4%	4.5%	10µM*
c1ccc(-c2ccccc2-c2nc(-c3ccncc3)no2)cc1	1.6%	i	?	1.5%	15.6%	?
O=C(O)CCc1ccc(-c2ccc(Cl)cc2)o1	3.0%	i	12.9%	-2.5%	-47.2%	?
CC(C)C[C@H](NC(=O)OC(C)(C)C)c1nnc(SCC(=O)Nc2ccc(Br)cc2)o1	-12.5%	i	3.3%	0.1%	-0.8%	0.316µM*
CC1CCCCC1NC(=O)COC(=O)c1ccc(N(C)C)cc1 (stereo not given)	-2.4%	i	-19.2%	0.1%	6.0%	15.8µM*
COc1cccc(/C=C(\C#N)c2nc3ccc(C)cc3[nH]2)c1OCC(=O)O	14.0%	i	16.4µM*	?	2.4%	17.0%
O=C(CSc1nccn1Cc1ccccc1)NCc1ccc(F)cc1	nt	i	nt	nt	7.7%	3.8%
CCOC(=S)SCC(=O)Nc1nc(C)c(C)s1	-1.4%	?	-8.0%	-0.2%	-1.0%	22.4µM*
COc1cc(C(O)c2nc(-c3cccc(C#N)c3)cs2)ccc1F (stereo not given)	nt	i	nt	nt	?	10µM*
Cn1c(-c2c(N)n(C3CCCC3)c3nc4ccccc4nc23)nc2ccccc21	42.4%	i	?	?	-8.6%	12.6µM*
C(=C\c1nc2ccccc2o1)/c1ccc2c(c1)OCO2	nt	nt	nt	nt	-16.3%	nt
Cc1ccc2nc(CO)[nH]c2c1	nt	nt	nt	nt	-9.1%	nt
SMILES	S-ASM inh	Abeta rescue	Rango dissoc inh	Rango-impB inh	aSyn yeast inh	TDP43 rescue
O=C(NC(=S)Nc1ccc(S(=O)(=O)N2CCCCC2)cc1)c1cccs1	-6.7%	i	-13.0%	-0.9%	8.7%	-7.3%
CCc1cccc(-n2nnc(-c3nsc(NC(=O)c4cccc(OC)c4)n3)c2C)c1	nt	i	nt	nt	nt	12.3%
Cc1cc(NC(=O)CSc2cc(Cl)ccc2Cl)n(-c2ccccc2)n1	-2.7%	i	-10.6%	0.1%	15.8%	12.6µM*
COc1cccc(C(C)(O)c2nc(-c3csc4ccccc34)cs2)c1 (stereo not given)	nt	i	nt	nt	-1.3%	35.5µM*
S=c1nc(-c2cc(Cl)ccc2Cl)[nH][nH]1	0.2%	17.8µM*	-5.7%	0.9%	-2.2%	?
COc1cccc2sc(NC(=O)c3ccc(S(=O)(=O)N4CCC(C)CC4)cc3)nc12	nt	i	nt	nt	1.1%	18.0%
N#Cc1ccc(NC2c3ccccc3CC2O)cc1 (stereo not given)	1.0%	i	20.6%	1.5%	11.1%	15.4%
Cc1ccc(C2=CC(c3ccccc3)n3ncnc3N2)cc1 (stereo not given)	94.1%	i	?	?	8.4%	12.6µM*
Cc1ccccc1S(=O)(=O)NC(=O)C1(C)CCN1C(=O)CCc1cccs1 (stereo not given)	nt	i	nt	nt	6.1%	11.0%
Cc1nc2c(C)c(C)c(C)c(C)c2nc1C	-0.5%	i	-5.5%	-2.2%	0.7%	4.8%
CC1=C(C(=O)NCc2ccc(Cl)cc2)C2(CCC(C)CC2)OC1=O (stereo not given)	-0.6%	i	1.6%	-1.0%	8.8%	?
COc1ccc(C(=O)Cn2c(C)nc([N+](=O)[O-])c2Br)cc1	5.2%	i	2.9%	2.3%	-7.1%	?
COc1ccc(NC(=O)C2Cc3c(-c4cccc(F)c4)ccnc3O2)cc1 (stereo not given)	nt	i	nt	nt	?	22.4µM*
Cc1ccc(NC(=O)CCSc2nc(-c3ccc4c(c3)OCO4)cc(C(F)(F)F)n2)cc1	nt	i	nt	nt	-3.8%	1.0%
Cc1ccc(Cn2ccnc2SCC(=O)NCc2ccccc2Cl)cc1	nt	i	nt	nt	nt	11.2µM*
COc1ccc(S(=O)(=O)NCC(c2ccco2)S(=O)(=O)c2ccc(C)cc2)cc1C (stereo not given)	nt	i	nt	nt	nt	?
CCOC(=S)SCC(=O)Nc1nccs1	-1.2%	i	-12.2%	-0.9%	-7.7%	22.4µM*
COc1ccccc1NC(=O)Nc1nn(C)c2cccc(N(C)C)c12	-1.5%	i	1.8%	5.6%	-41.7%	20µM*
COc1cc(C(O)c2nc(-c3ccccc3)cs2)ccc1F (stereo not given)	nt	i	nt	nt	?	0.0%
O=C1c2ccccc2C2N1CCCN2C(=O)c1sc2ccccc2c1Cl (stereo not given)	nt	i	nt	nt	12.4%	17.8µM*
